This is part of a sample that, as a whole, favours compounds with a hit. Of some 79,000 tested, about 15% had one in any assay. Activity calls are given as the source filed them. Cut-off read from the data, not from the text of the source: active = growth inhibition above about 70%; inactive = the rest.
Tests used:
[1] = NCI Yeast Anticancer Drug Screen. Data for the rad50 strain (AID 155);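 note: 0% = growth of vehicle-only cultures of the same strain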; details: S. cerevisiae rad50 strain growth inhibition; at 50.0 µM; hits give high values
Outline: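 Vehicle-treated cultures provide the reference for the growth inhibition reported for compound-exposed, repair-deficient yeast.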

[2] = NCI Yeast Anticancer Drug Screen. Data for the mec2-1 strain (AID 157); details: S. cerevisiae mec2-1 strain, at 50.0 µM, hits give high values
Outline: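 Readout is yeast growth inhibition, normalised to vehicle-treated controls, in the mec2-1 strain exposed to compound.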

[3] = NCI Yeast Anticancer Drug Screen. Data for the sgs1 mgt1 strain (AID 161);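 note: 0% = growth of cultures given vehicle only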; details: S. cerevisiae sgs1 mgt1 strain, at 50.0 µM, hits give high values
Outline: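 Percent growth inhibition was derived by comparing compound-exposed mutant yeast with vehicle-exposed cultures. The strain carries alterations in DNA damage repair.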

[4] = NCI Yeast Anticancer Drug Screen. Data for the cln2 rad14 strain (AID 165);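 note: 0% = growth equal to vehicle treated cultures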; details: S. cerevisiae cln2 rad14 strain, at 50.0 µM, hits give high values
Outline: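 Relative to vehicle controls, growth inhibition of compound-treated cln2 rad14 yeast was recorded.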

[5] = NCI Yeast Anticancer Drug Screen. Data for the bub3 strain (AID 167); details: S. cerevisiae bub3 mutant strain, at 50.0 µM, hits give high values
Outline: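 Mutant yeast screening strain plus compound; vehicle-treated cultures serve as the 0% inhibition reference.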

[6] = NCI Yeast Anticancer Drug Screen. Data for the mlh1 rad18 strain (AID 175); details: S. cerevisiae mlh1 rad18 strain growth inhibition; at 50.0 µM; hits give high values
Outline: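 Test agents were incubated with a yeast strain of defined genotype (DNA damage repair defect). Inhibition of growth was derived by comparison with vehicle-exposed cultures.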

Measured: growth inhibition

Cc1ncc(CO)c(Nc2ccccc2Cl)n1
inactive: [1] 2.5% | [2] -2.4% | [3] -6.25% | [4] -16.4% | [5] -11.7% | [6] 14.4%

O=S(=O)(O)Cc1ccccc1
inactive: [1] -29.9% | [2] -21.9% | [3] -19.1% | [4] -24.4% | [5] 2.45% | [6] 2.35%

CC(C)=NNS(=O)(=O)c1ccc(C)cc1
inactive: [1] -7.7% | [2] 14.6% | [3] 2.65% | [4] 7.2% | [5] -14.2% | [6] -7.55%

O=[N+]([O-])c1ccc(Cl)c(N=Nc2ccccn2)c1
inactive: [1] 20.2% | [2] -14.9% | [3] 21.4% | [4] -36.9% | [5] -10% | [6] 18.6%

N#CCCCCCCl
inactive: [1] -9.35% | [2] -26.9% | [3] 10.2% | [4] 4.05% | [5] -15.6% | [6] 14.8%

CC1=CC(=O)CC(C(C)C)C1 (configuration not stated)
inactive: [1] 15.5% | [2] -7.5% | [3] 22.8% | [4] -5.95% | [5] 1.95% | [6] 5.2%

O=c1cc(-c2ccccc2)c2ccccc2[nH]1
inactive: [1] 2.15% | [2] -6.8% | [3] -12.5% | [4] 15.9% | [5] -27.1% | [6] -1%

CCCCCCCCCCCCOc1ccc(Br)cc1
inactive: [1] 11.4% | [2] 9.25% | [3] 19% | [4] -23.4% | [5] -13.4% | [6] 8.7%

CN=C(NN)NS(=O)(=O)c1cc(C)c(Cl)cc1S
inactive: [1] -12.6% | [2] -22.8% | [3] -11.7% | [4] -10.9% | [5] 3.4% | [6] 7.05%

Cc1ccccc1N=Nc1c(C)nc(N)nc1-c1ccccc1
inactive: [1] 1% | [2] 8.6% | [3] 6.2% | [4] -12.6% | [5] -14.5% | [6] 12.2%

Nc1n[n+](-c2ccc(Cl)cc2)no1
inactive: [1] 67%
active: [2] 87.8% | [3] 87.4% | [4] 81.7% | [5] 82.8% | [6] 91.7%

COc1ccc(-c2oc3cc(OC)ccc3c(=O)c2O)cc1
inactive: [1] 22.5% | [2] 25.4% | [3] 8.1% | [4] -3.5% | [5] -5.1% | [6] 8.25%

CCCCCCCCCCCCCCCCCCCCCC
inactive: [1] -28.1% | [2] -26.1% | [3] -8.7% | [4] 0% | [5] -25.9% | [6] -18.1%

Cc1ccccc1NN
inactive: [1] 29.1% | [2] 7.05% | [3] -2.3% | [4] -2.6% | [5] 4% | [6] 7.6%

COC(=O)c1cccc(C)c1C(=O)c1ccc(C)cc1C
inactive: [1] 9.65% | [2] 26.6% | [3] 53.1% | [4] -22.5% | [5] 57.8% | [6] 57.2%

COC(=O)C1(O)CCC(C)CC1 (configuration not stated)
inactive: [1] 14.4% | [2] -9.25% | [3] -8.65% | [4] -26.3% | [5] 2.1% | [6] 14.8%

COc1ccc(C2C(Cl)C(=O)N2NC(=O)c2ccccc2O)cc1OC (configuration not stated)
inactive: [1] 2.85% | [2] -12.1% | [3] -18.6% | [4] 15.4% | [5] -22.4% | [6] -34.1%

Cc1ccc(N=Nc2ccc(C)cc2NC(=O)Nc2cc([N+](=O)[O-])ccc2F)cc1
inactive: [1] 13.4% | [2] -16.1% | [3] -4.6% | [4] -5.9% | [5] -4.3% | [6] -5.4%

COC(=O)C1=C(C)N(NC(N)=O)C2(N)N(NC(N)=O)C(C)=C(C(=O)OC)C12C(=O)OC (configuration not stated)
inactive: [1] -9.65% | [2] -31.2% | [3] -43.2% | [4] -9.7% | [5] -4% | [6] -26.4%

O=C(O)C1CCCCC1C(=O)Nc1ccc(Cl)c(Cl)c1 (configuration not stated)
inactive: [1] 5.75% | [2] 20.1% | [3] -5.65% | [4] -4.15% | [5] 13.6% | [6] -48.1%

O=C(O)c1cc(Cl)cc([N+](=O)[O-])c1
inactive: [1] 41.1% | [2] -3% | [3] 52.5% | [4] 19.3% | [5] 23% | [6] 52.9%

Nc1nnnn1CCc1ccccc1
inactive: [1] 7.75% | [2] 6.3% | [3] -4% | [4] -10.8% | [5] 4.4% | [6] 9.75%

O/N=C1/C2C=CC(C2)C1Cl (configuration not stated)
inactive: [1] 1.35% | [2] -5.75% | [3] 11.7% | [4] 13.7% | [5] -10.1% | [6] -16.9%

CC(=O)Nc1cc(=O)[nH]c2c1CCC2
inactive: [1] -4.05% | [2] 5.25% | [3] -1.8% | [4] -16.4% | [5] -3.6% | [6] -4.7%

COC(=O)C(C(=O)c1ccccc1)C(C(=O)C(=O)Nc1ccc(OC)cc1OC)C(=O)C(=O)c1ccc(C)cc1 (configuration not stated)
inactive: [1] -1.3% | [2] 10.8% | [3] 3.7% | [4] -3.9% | [5] 2.85% | [6] 19.6%

COc1cc(Nc2cnc3ccc(C(F)(F)F)cc3n2)cc(OC)c1OC
inactive: [1] -0.3% | [2] 4.9% | [3] 1.15% | [4] -0.8% | [5] -16.9% | [6] -3.5%

CCOC(=O)/C(O)=C\c1cc(Br)c(OC)cc1[N+](=O)[O-]
inactive: [1] 54.6% | [2] 49.7% | [3] 58.4% | [4] 9.6% | [5] 30.8% | [6] 64%

CN1C(=O)N(C)C(=O)C(C)(NS(=O)(=O)c2ccc(NC(=O)CCC(=O)O)cc2)C1=O
inactive: [1] 17.6% | [2] 11.6% | [3] 12.2% | [4] 16.1% | [5] 0.95% | [6] 24.3%

CCOC(=O)N(C)C
inactive: [1] 18.9% | [2] 12.8% | [3] 3.65% | [4] 11.1% | [5] 12.1% | [6] 8%

O=C(Nc1ccccc1)C1C2C=CC(CC2)C1C(=O)Nc1ccccc1 (configuration not stated)
inactive: [1] -0.25% | [2] 4.95% | [3] 7.7% | [4] -10.2% | [5] -11.5% | [6] -13.6%

CC(C)=NN/C=N/S(=O)(=O)c1ccc(C)cc1
inactive: [1] 15.2% | [2] 6.05% | [3] 10.4% | [4] 25% | [5] 2.1% | [6] 4.65%

Cc1n(C)c(C(O)c2ccccc2)c(Br)[n+]1C (configuration not stated)
inactive: [1] 9.3% | [2] 1.4% | [3] 8.25% | [4] -12.1% | [6] 12.6%
active: [5] 77.7%

CC(=O)NC(C)CC1=CC(=O)C(C)=CC1=O (configuration not stated)
inactive: [1] 1.45% | [2] -13.4% | [3] -16.1% | [4] -33.7% | [5] -18.9% | [6] -11.6%

CCCC1OCCO1
inactive: [1] -15.3% | [2] -0.95% | [3] -6.85% | [4] -4.5% | [5] 5.15% | [6] -3.9%

COC(=O)Nc1cccc(-c2nc3ccc(NC(=O)OC)cc3c(=O)n2-c2ccccc2)c1
inactive: [1] -26.3% | [2] -16.9% | [3] -22.6% | [4] 8.55% | [5] -15.8% | [6] 5%

COc1cc(C=C(C#N)C#N)ccc1OC(=O)c1cc(OC)c(OC)c(OC)c1
inactive: [1] -1.5% | [2] -5.6% | [3] 15.8% | [4] 2.2% | [5] 4.45% | [6] -6.25%

CC(C)(C)c1cc(C#N)cc(Br)c1O
active: [1] 98.6% | [2] 98.7% | [3] 99.3% | [4] 97.2% | [5] 97.7% | [6] 98.7%

CCOC(=O)C(N=Nc1ccc(S(N)(=O)=O)cc1)C(C)=O (configuration not stated)
inactive: [1] -0.9% | [2] -15.1% | [3] -12.7% | [4] -4.25% | [5] -13.2% | [6] 16.1%

Cc1ccc(C(=O)O)c(=O)[nH]1
inactive: [1] 3.65% | [2] -26.1% | [3] 5.3% | [4] 2.05% | [5] 7.3% | [6] -2%

CN1c2ccccc2Sc2cc(/C=C3/SC(=S)NC3=O)ccc21
inactive: [1] 1.95% | [2] 4.6% | [3] 3.55% | [4] -19.8% | [5] 38.8% | [6] 0.15%

O=C(O)C1CCC1C(=O)O (configuration not stated)
inactive: [1] -18.1% | [2] -24.1% | [3] -23.5% | [4] -23.9% | [5] 10.2% | [6] -2.5%

O=C(O)/C=C(/Br)c1ccccc1
inactive: [1] -28.9% | [2] 7.9% | [3] -13.8% | [4] -1.55% | [5] 1.4% | [6] -24.4%
